# Screening data as filed in PubChem BioAssay.
# In the library only some 1.5% were active in any assay of this set; here they are far more common.
# MCL1-BIM inh = disrupts human MCL1 binding to BIM-BH3 peptide. Q07820. 320,000 tested, 0.68% active. inhibition, % at 10.9 µM. GST-MCL1 / FITC-Bim-BH3 fluorescence polarization. AID 2057;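 active = inhibition above the mean inhibition of all tested compounds plus 3 SD, set per campaign, cut at about 40% in these data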;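 also: 0% = DMSO wells and 100% = unlabeled Bim-BH3 peptide control; higher means more loss of mP so more displacement of Bim peptide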
# E coli Lon inh = inhibits E. coli Lon protease; inhibition, % at 7.94 µM; AID 602123; 360,000 tested, 0.42% active; purified E. coli Lon protease, fluorescence polarization; P0A9M0; in the data active = inhibition above about 13%, passing the limit was not always enough;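 also: 0% = enzyme with probe and DMSO and 100% = no enzyme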
# EBV gp42 inh = EBV gp42 inhibition. Q1HVG2. Fluorescence polarization binding assay, mP read-out. inhibition, % (tested at 21.74 µM). 220,000 tested, 0.42% active. AID 1085; in the data active = inhibition above about 50%
# Bcl-xL primary = Bcl-xL (human) inhibition | GST-Bcl-xL / FITC-Bim BH3 peptide fluorescence polarization | inhibition, % at 10.9 µM | 320,000 tested, 0.7% active;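 active = inhibition above the mean of all tested compounds plus 3 SD, cutoff set per campaign, cut at about 30% in these data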;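 also: 0% = DMSO wells and 100% = unlabeled Bim-BH3 peptide competitor; inhibitors lower millipolarization by displacing the labeled peptide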
# GLD-1 TGE inh = GLD-1-TGE RNA interaction inhibition (C. elegans); Q17339; 320,000 tested, 0.44% active; inhibition, % at 5.96 µM; purified GLD-1 + fluorescein TGE RNA, fluorescence polarization; AID 2280;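 active = percent inhibition above a per-plate cutoff, the plate mean of test compounds plus 3 SD, cut at about 30% in these data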;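 also: 0% = DMSO wells with GLD-1 and probe and 100% = wells lacking GLD-1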
# Target sequence (Q17339 whole entry, looked up): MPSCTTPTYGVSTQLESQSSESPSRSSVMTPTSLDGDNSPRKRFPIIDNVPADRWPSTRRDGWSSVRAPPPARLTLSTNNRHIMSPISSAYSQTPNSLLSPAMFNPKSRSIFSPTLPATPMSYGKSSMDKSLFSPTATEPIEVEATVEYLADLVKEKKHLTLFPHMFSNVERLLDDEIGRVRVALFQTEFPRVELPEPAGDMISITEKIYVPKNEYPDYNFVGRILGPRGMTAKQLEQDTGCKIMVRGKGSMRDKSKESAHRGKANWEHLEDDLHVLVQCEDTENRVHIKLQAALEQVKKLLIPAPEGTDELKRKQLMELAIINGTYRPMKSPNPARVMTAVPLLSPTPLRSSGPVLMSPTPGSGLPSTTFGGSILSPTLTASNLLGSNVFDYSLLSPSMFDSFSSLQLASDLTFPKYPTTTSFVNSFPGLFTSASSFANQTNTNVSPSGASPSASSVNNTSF
# MEX-5 binding = C. elegans MEX-5 TCR-2 RNA binding activity. activity score (negative = inhibition of binding), % at 10 µM. 300,000 tested, 0.38% active. AID 1832. MEX-5/FITC-TCR2 RNA binding, fluorescence polarization; active compounds read low. Q9XUB2;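 active = inhibition past about -25% in most replicates, and total fluorescence under double the plate's negative control median, limit read from the data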;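 also: 0% = DMSO and -100% = 5 µM competing unlabeled TCR2 RNA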
# eLon confirm = E. coli Lon inhibition confirmation | purified E. coli Lon, fluorescence polarization | 1,400 tested, 31% active | shares compounds with E coli Lon inh | inhibition, % at 7.94 µM; in the data active = inhibition above about 16%;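 also: 0% = enzyme with probe and DMSO and 100% = no enzyme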
# Active calls of the source: *; x = no result given; + = active, no number.
SMILES,MCL1-BIM inh,E coli Lon inh,EBV gp42 inh,Bcl-xL primary,GLD-1 TGE inh,MEX-5 binding,eLon confirm
CC(=O)OC1CC(C)(C)N(OC(=O)c2ccccc2)C(C)(C)C1,-4,15*,-17,0,0,1,6
COc1ccc(OC)c(CN2CCN(c3ccccc3OC)CC2)c1,8,17*,0,5,-1,0,4
Cc1ccc(NS(=O)(=O)c2cc(NC(=O)C(C)Oc3ccccc3)ccc2C)c(C)c1 (configuration not stated),7,10,-8,8,7,-1,x
Cc1noc(C)c1NC(=O)N(C)C[C@@H]1OCc2cnnn2CCCC(=O)N([C@H](C)CO)C[C@@H]1C,x,-3,x,x,x,x,x
O=C(NNc1ccc([N+](=O)[O-])cc1)Nc1ccccc1,6,3,x,3,3,0,x
CCCN1CCCc2cc(CN)ccc21,127*,38*,79*,108*,46*,-60*,47*
O=C1C=CC(=Nc2cccc3c2C(=O)c2ccccc2-3)O1,x,+,x,x,x,x,6
O=C(O)CN1C(=O)c2cccc3c(Br)ccc1c23,0,-5,x,8,8,-2,x
COc1cc(F)ccc1-c1cc(C(=O)Nc2ccc(NC(C)=O)cc2)[nH]n1,x,1,x,x,x,x,x
CCOc1cc(C(=S)N2CCOCC2)cc(Br)c1OS(=O)(=O)c1ccccc1,12,-9,x,3,1,1,x
COc1ccc(OC)c(N(C)S(=O)(=O)c2ccc3c(c2)N(C(C)=O)CCO3)c1,16,5,x,13,-4,0,x
O=C(CC1SCCNC1=O)NCc1ccccc1 (configuration not stated),x,-2,x,x,x,x,x
CCOC(=O)C1CCCN(CCC(=O)Nc2cc(OC)ccc2OC)C1 (configuration not stated),8,2,x,3,1,0,x
Cc1nnc(NC(=O)c2ccc3c(c2)NC(=O)CS3)s1,-3,25*,x,-6,-4,x,-6
Cc1cc(Br)cn2c(Cc3ccsc3)c(-c3ccc(Cl)cc3)nc12,x,17*,x,x,x,x,30*
Nc1ccc2c(c1)-c1ccccc1S(=O)(=O)N2,38,17*,-15,29,19,-41*,-13
O=C(CSc1nnc(NC(=O)c2c(F)cccc2Cl)s1)Nc1ccccc1F,11,-17,x,5,7,-3,x
COc1ccc(C(C)=O)cc1CSc1nnc(-c2ccncc2)o1,2,93*,x,1,-5,3,-22
Cc1ccc(NC(=O)CCCn2nc(C)c3c(C)n(-c4ccccc4)nc3c2=O)c(Cl)c1,0,5,x,0,7,-3,x
Cc1ccc(OCCC(=O)NNC(=O)c2ccc(Br)cc2)cc1,x,-9,x,x,-5,x,x
CC(=O)c1cc(-c2ccccc2)[nH]c1N1CCOCC1,9,63*,-5,17,6,0,-1
O=C(Cc1sc(-c2ccccc2)nc1-c1ccccc1)Nc1ccccc1,-5,16*,8,3,7,1,9
Cc1ccccc1C(C)NC(=O)COC(=O)Cn1cc(C(F)(F)F)ccc1=O (configuration not stated),0,-18,x,4,1,x,x
Cc1ccc(CNC(=O)C(CC(C)C)OC(=O)c2ccco2)cc1 (configuration not stated),-3,6,x,-1,5,-2,x
CCc1c(C)[nH]c2ccc(OC)cc2c1=S,x,-1,-30,x,x,x,x
SMILES,MCL1-BIM inh,E coli Lon inh,EBV gp42 inh,Bcl-xL primary,GLD-1 TGE inh,MEX-5 binding,eLon confirm
CC(OC(=O)c1cc2ccccc2cc1O)C(=O)Nc1ccc(S(N)(=O)=O)cc1 (configuration not stated),-4,-9,-5,-3,4,-3,x
O=C(Nc1cccc(C(=O)N2CCCCC2)c1)C1CCCC1,x,16*,x,x,x,x,-6
O=C(Nc1cccc(C(=O)N2CCCCC2)c1)c1ccc(Cl)cc1,1,17*,x,-2,3,0,5
CCN(CC)Cc1c(O)ccc2c1O/C(=C\C=C\c1ccccc1)C2=O,19,-77,-12,27,12,-7,x
C[C@H]1C=C(C(=O)NCc2nc3ccccc3[nH]2)O[C@@H](OCCCCO)C1,8,-10,x,5,1,0,x
Cc1ccc(NC(=O)CN2C(=O)NC(Cc3ccccc3)C2=O)cc1Cl (configuration not stated),-5,-3,x,-4,3,x,x
O=C(NCc1ccc(OC(F)(F)F)cc1)c1cccc2c1C(=O)c1ccc(N3CCCC3)cc1S2(=O)=O,x,-15,x,x,6,x,x
CC(=O)Nc1ccc(/C=N/OCC(=O)Nc2ccc(C)cc2)cc1,4,-5,0,10,3,1,x
CCOC(=O)C1=C(C)NC2=C(C(=O)C(C(=O)OCC)C(c3ccco3)C2)C1c1ccccn1 (configuration not stated),10,44*,-7,3,8,1,-1
COc1cccc(NC(=O)C(C)N2C(=O)c3ccccc3C2=O)c1 (configuration not stated),0,4,x,4,1,-1,x
CCC(C)(C)NC(=O)C(c1cccc(OC)c1OC)N(C(=O)CCC(=O)Nc1cc(C)on1)C(C)C (configuration not stated),6,21*,x,2,-2,2,5
CCCCN(C(=O)c1ccc(C#N)cc1)c1c(N)n(CCC)c(=O)[nH]c1=O,5,3,x,3,6,-1,x
Cn1c(O)c(N=NC(=O)CNC(=O)c2cccnc2)c2ccccc21,8,19*,x,3,4,-4,3
COc1ccc(CCN2C(=O)CC(N3CCOCC3)C2=O)cc1 (configuration not stated),3,-6,-19,2,-4,1,x
COc1ccc(C2C3=C(CC(C)(C)CC3=O)Oc3ncn4nc(-c5ccccc5)nc4c32)cc1 (configuration not stated),x,26*,x,x,x,x,-5
COc1cc2c(C#N)c(N3CCc4ccccc4C3)nc(N)c2c(N)n1,30,56*,x,23,16,0,-16
COc1ccc(S(=O)(=O)N2CCN(C(=O)CNC(=O)c3ccc4c(c3)OCO4)CC2)cc1,-4,53*,x,1,-3,-7,-7
O=C(Nc1nc2c(Br)cccc2s1)C1CC1,-3,23*,x,4,1,-1,81*
CCCn1c(=O)c2[nH]c(-c3ccc(S(=O)(=O)O)cc3)nc2n(CCC)c1=O,-1,-6,x,4,-4,x,x
CCN(CC)S(=O)(=O)c1ccc2nnn(OCC(=O)Nc3cccc(C#N)c3)c2c1,7,18*,-15,5,1,1,-5
CC1=C(C(=O)N2CCCCCC2)CC(CC(=O)NCCN2CCOCC2)C(=O)N1Cc1ccc(F)cc1 (configuration not stated),x,3,x,x,x,x,x
CCOC(=O)N1CCN(C(=O)C(=O)c2cn(CC(=O)N3CCCCCC3)c3ccccc23)CC1,6,20*,x,4,8,-8,2
CC(C(=O)Nc1ccc(C#N)cc1)N1CCN(C(=O)C2CC2)CC1 (configuration not stated),2,-5,x,-4,11,x,x
O=C(CN(C(=O)Cn1nnc(-c2ccc(F)cc2)n1)c1ccc(F)cc1)NC1CCCC1,-3,18*,x,3,8,0,1
